Shown are actives, neighbours in structure and some others; about 3% of the full set was active somewhere.
HIF-2a inh: HIF-2a inhibition | 786-0 RCC cells HIF-2a reporter, luciferase luminescence, overnight | inhibition, % at 18.8 µM | 360,000 tested, 0.72% active | AID 624352;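 active = inhibition of the luminescence signal of 40% or more relative to plate controls, in a single-dose primary screen at 18.75 µM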
ABHD5 PLIN5 PPI: blocks binding of human ABHD5 to perilipin-5 | Q00G26+Q8WTS1 | Split G. princeps luciferase complementation, luminescence, 4 h | inhibition, % at 4 µM | 360,000 tested, 0.78% active;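 active = inhibition above the mean inhibition across every tested compound plus 3 SD, cut at about 22% in these data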;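 also: 0% = DMSO only wells and the 100% control is not disclosed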
Target sequence (Q00G26 whole entry, looked up): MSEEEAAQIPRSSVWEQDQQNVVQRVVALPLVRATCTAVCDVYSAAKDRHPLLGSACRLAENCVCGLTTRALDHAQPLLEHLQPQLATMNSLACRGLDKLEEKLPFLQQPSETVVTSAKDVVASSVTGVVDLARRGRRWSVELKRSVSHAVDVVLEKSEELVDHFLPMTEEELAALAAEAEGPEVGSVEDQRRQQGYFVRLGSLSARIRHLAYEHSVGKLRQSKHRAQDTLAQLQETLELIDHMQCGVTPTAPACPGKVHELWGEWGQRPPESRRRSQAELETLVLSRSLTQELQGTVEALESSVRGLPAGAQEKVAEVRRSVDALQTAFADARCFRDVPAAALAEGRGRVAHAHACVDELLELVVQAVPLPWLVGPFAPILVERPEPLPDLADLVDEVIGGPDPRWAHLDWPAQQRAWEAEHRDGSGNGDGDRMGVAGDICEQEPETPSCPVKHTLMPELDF
Target sequence (Q8WTS1 whole entry, looked up): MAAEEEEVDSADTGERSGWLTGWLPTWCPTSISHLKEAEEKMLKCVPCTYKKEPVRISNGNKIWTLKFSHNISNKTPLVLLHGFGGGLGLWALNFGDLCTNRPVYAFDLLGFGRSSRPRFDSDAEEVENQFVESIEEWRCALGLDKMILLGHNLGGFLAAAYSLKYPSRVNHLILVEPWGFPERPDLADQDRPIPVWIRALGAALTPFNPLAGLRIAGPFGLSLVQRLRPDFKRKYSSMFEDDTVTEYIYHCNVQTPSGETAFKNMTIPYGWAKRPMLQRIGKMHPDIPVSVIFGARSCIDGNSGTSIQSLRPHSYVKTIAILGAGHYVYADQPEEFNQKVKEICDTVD
Peg3 prom inh: reduces Peg3 promoter-driven luciferase expression in HeLa; 360,000 tested, 1.7% active; AID 588405; inhibition, % at 20 µM; HeLa PEG-Prom luciferase reporter, luminescence, overnight;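 active = inhibition of at least 50% at 20 µM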
KKLEB tox: reduces viability of KKLEB cystic fibrosis airway cells; KKLEB CF airway cells viability, ATPlite luminescence, overnight; active compounds read low; cells stimulated with P. aeruginosa culture filtrate; activity change (cytotoxicity), % at 5 µM; 360,000 tested, 0.36% active; AID 602141;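 active = corrected activity change at or below -50% at 5 µM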
TRPM1 prom inh: reduces MITF-dependent TRPM1 promoter luciferase signal. 330,000 tested, 0.83% active. inhibition, % at 12.5 µM. SK-MEL-5 TRPM1 promoter luciferase, 24 h. AID 488899;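 active = mean inhibition across replicates of 60% or more, whatever share of single replicates reaches that level; inconclusive = some that reach 60%, reason not given; inactive = mean inhibition across replicates below 60%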
CF NFkB inh: inhibitors of cystic fibrosis induced NF-kB; 360,000 tested, 0.86% active; inhibition, % at 5 µM; KKLEB NF-kB-GFP reporter, PAF-induced, GFP fluorescence overnight;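 active = at least 50% inhibition at 5 µM, scaled per plate between neutral and stimulator controls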;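 also: PAF is a Pseudomonas aeruginosa culture filtrate used as stimulus; plate controls were PAF-stimulated DMSO wells for no effect and unstimulated DMSO wells for full effect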
ABHD5 PLIN5 conf: ABHD5-PLIN5 interaction inhibition, confirmed; biochemical ABHD5-PLIN5 interaction, luminescence; shares compounds with ABHD5 PLIN5 PPI; 2,200 tested, 67% active; inhibition, % at 4 µM; in the data active = inhibition above about 23%;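 also: 0% = DMSO vehicle wells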
HNF4 counter: HNF4 split-luciferase signal hit, counter-screen; shares compounds with ABHD5 PLIN5 PPI; inhibition, % at 4 µM; AID 651674; 2,200 tested, 77% active; HNF4 dimerization, luminescence, biochemical;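 active = mean inhibition across replicate wells exceeding the computed hit threshold, cut at about 13% in these data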;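 also: light from luciferase halves that rejoin when HNF4 fusion proteins dimerize; 0% = DMSO only wells and the 100% control is not given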
* hit, by the source's call; ? = inconclusive; · = not tested or not shown.

SMILES	HIF-2a inh	ABHD5 PLIN5 PPI	Peg3 prom inh	KKLEB tox	TRPM1 prom inh	CF NFkB inh	ABHD5 PLIN5 conf	HNF4 counter
CC(=O)c1ccc2noc(-c3ccccc3)c2c1	-20	28*	-16	-5	-19	1	31*	49*
N#Cc1cccc(NC(=O)c2cncn2-c2ccccc2)c1	-3	-2	8	8	-2	0	·	·
Cc1ccc([C@H]2C[C@H](O)[C@@H](n3cc(COC(=O)c4ccccc4)nn3)CN2Cc2cccs2)cc1	-3	-4	-1	-3	·	25	·	·
CCN(CC)c1ccc(C(=C2C=CC(=[N+](CC)CC)C=C2)c2ccc(N(CC)CC)cc2)cc1	97*	64*	106*	-101*	·	92*	58*	58*
COCCOC(=O)c1c(C)n(C)c2ccc(OC(=O)c3ccccc3F)cc12	13	2	-24	3	0	1	·	·
CCCn1c(SCC(=O)NC2CCC(C)CC2)n[nH]c1=O (stereo not given)	6	-6	0	10	-6	-8	·	·
COc1cc(/C=C2\CC/C(=C\c3cc(OC)c(O)c(OC)c3)C2=O)cc(OC)c1O	-30	32*	105*	-44	68*	62*	39*	39*
NS(=O)(=O)c1ccc(CCNC(=O)c2cc(-c3ccco3)nc3ccccc23)cc1	3	25*	4	7	-9	7	22*	22*
CCC(=O)NC(c1ccco1)c1cc(Br)c2cccnc2c1O (stereo not given)	17	3	50	19	·	-8	·	·
CCN1C(=O)N/C(=C/c2ccc(C)o2)C1=O	8	42*	1	11	3	-33	27*	89*
Cn1c(CN2CCCC2)nc2cc(NC(=O)c3ccc(Cl)cc3)ccc21	-151	49*	-169	0	-22	-10	6	-1
Cc1cc(C(F)(F)F)nc(SCCN2CCCCC2)c1C#N	7	-3	-4	-10	-14	-22	·	·
Cc1ccc(-c2csc(NC(=O)c3ccc(-c4ccccc4)cc3)n2)o1	-133	55*	-119	-13	-1	-51	25*	27*
COc1ccc(NC(=O)c2ccc3c(c2)NC(=O)CS3)cc1	-168	-1	-135	-17	-51	8	·	·
O=C(c1ccccc1)c1ccccc1N1C(=O)C=CC1=O	25	44*	104*	-9	43	78*	45*	105*
Cc1ccc2nc3c(cc(C(=O)NCc4ccco4)c(=N)n3Cc3ccco3)c(=O)n2c1	2	33*	40	-13	10	11	10	29*
O=C(NCC1CCCO1)C(=O)NCC(c1ccco1)N1CCN(c2ccccc2F)CC1 (stereo not given)	13	8	11	11	-9	4	·	·
NC(N)=N/N=C/c1cccc([N+](=O)[O-])c1O	16	-5	10	20	6	-12	·	·
CCCC(=O)Oc1ccc(C2NC(=O)c3ccccc3O2)cc1 (stereo not given)	9	5	9	1	-6	6	·	·
Cc1ccc(/C=C/C(=O)NCc2cccs2)o1	-35	24*	-23	-2	-5	-7	14	18*
O=C1OC(NC(=O)c2ccccc2)C(n2cc(CO)nn2)=C1Cl (stereo not given)	14	64*	-1	4	-1	-2	90*	103*
C[C@H]1CN([C@@H](C)CO)C(=O)c2cccc(NC(=O)Nc3ccc(C(F)(F)F)cc3)c2O[C@H]1CN(C)C	-15	28*	-4	11	-19	-5	13	3
CCCC(=O)NC1=C(Cl)C(=O)c2ccccc2C1=O	95*	48*	98*	16	101*	17	64*	101*
C=CCn1c(NC(=O)c2ccc(C)cc2)nc2ccccc21	-157	0	-128	-1	-17	8	·	·
O=C(CNC(c1ccccc1)c1ccccc1)NCc1ccccc1Cl	19	1	2	12	-2	-27	·	·

High-throughput results: PubChem BioAssay, several laboratories
